The record followed here is PubChem BioAssay.

The source made the active and inactive calls.

Experiment [1] in a line: small molecules captured by biotinylated probe aFSTL3 – biochemical, small-molecule microarray, fluorescence 635/667, stem cell growth factor project, primary screen (AID 1064).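 Further: measures binding of the biotinylated anti-FSTL3 antibody to printed compounds.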 The settings on record: higher = more signal.
Experiment [2] in a line: binders from COS7 lysate, DM2A8 probe, primary screen, torsin A project, cell lysate, small-molecule microarray, fluorescence 635/667 (AID 1065). The note with it: higher = more signal, COS7 lysate expressing mutant human TOR1A.
Experiment [3] is described as follows: small molecules captured by biotinylated probe aFGF2 – biochemical, small-molecule microarray, fluorescence 635/667, stem cell growth factor project, primary screen (AID 1067).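 Further: measures binding of biotinylated aFGF2 protein to printed compounds on slides; z-score merges feature fluorescence and signal-to-noise across triplicate slides.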 The settings on record: higher = more signal.
Experiment [4] in a line: small molecules captured by biotinylated probe aFGF10 – biochemical, small-molecule microarray, fluorescence 635/667, stem cell growth factor project, primary screen (AID 1071).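 Further: score merges 667 nm spot intensity and signal to noise from triplicate slides.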 The note with it: higher = more signal.
Experiment [5] addresses Neurogenic locus notch homolog protein 2 (Homo sapiens) (UniProt Q04721). Briefly: small molecules binding Notch2 protein – biochemical, small-molecule microarray, 635 nm fluorescence, stem cell growth factors, primary screen (AID 1073). The settings on record: higher = more signal.
The target in experiment [6] is Pro-neuregulin-1, membrane-bound isoform (Homo sapiens) (UniProt Q02297). In words: small molecules binding neuregulin-1 protein – biochemical, small-molecule microarray, fluorescence 635/667, psychiatric disease protein project, primary screen (AID 1075).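 Further: score combines 667 nm spot fluorescence with signal to noise.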 The settings on record: NRG1 binding, 635 nm fluorescence, higher = more signal.
Experiment [7] deals with Neuregulin-1 EGF-like domain. Briefly: small molecules binding NRG1 EGF domain – biochemical, small-molecule microarray, 635 nm fluorescence, primary screen (AID 1081).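 Further: binding of the protein to compounds printed on small-molecule microarray slides.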 The note with it: higher = more signal.
Experiment [8] can be described thus: FRG1 expression reporter modulators in myotubes – cell-based, C2C12 myotubes, firefly/Renilla luciferase, luminescence, FRG1 inhibition for FSHD, primary screen (AID 1084). The note with it: FRG1 promoter luciferase, higher = more signal, called active from +8 up or from −8 down.
A short description of experiment [9]: small molecules captured by biotinylated probe aFST – biochemical, small-molecule microarray, fluorescence 635/667, stem cell growth factor project, primary screen (AID 1086).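 Further: score merges 667 nm fluorescence with signal-to-noise of each printed compound spot.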 The note with it: higher = more signal.
A short description of experiment [10]: binders of probe aHhip on microarray, primary screen, stem cell growth factor project, biochemical, small-molecule microarray, fluorescence 635/667 (AID 1087).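 Further: score merges spot fluorescence at 667nm with spot signal to noise ratio.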 The note with it: higher = more signal.
Experiment [11] has as its system PRMT1 (protein arginine N-methyltransferase 1). In words: small molecules binding arginine methyltransferase PRMT1 – biochemical, small-molecule microarray, 635 nm fluorescence, primary screen (AID 1088).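 Further: binding of Prmt1 protein to compounds spotted on small-molecule microarray slides.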 The settings on record: higher = more signal.
Experiment [12] is described as follows: growth effects on S. cerevisiae YJM789 – YJM789 clinical isolate, OD600, 24 h, basal, primary screen (AID 1089).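 Further: growth of clinical yeast isolate S. cerevisiae YJM 789 seeded 1000 cells per well; test concentration not given here.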 The settings on record: higher = more signal, called active from +8 up or from −8 down.
A short description of experiment [13]: S. pombe growth modifiers, basal conditions – strain 972, OD600, 24 h, no modulator, primary screen (AID 1090).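 Further: basal condition with compound alone and no growth modifier present; test concentration not given here.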 The settings on record: S. pombe 972 growth, higher = more signal, called active from +8 up or from −8 down.
A short description of experiment [14]: budding yeast growth modifiers under rapamycin – strain BY4716, OD600, 96 h, primary screen (AID 1091). Further: test concentration not given here. The note with it: S. cerevisiae BY4716 + rapamycin, higher = more signal, called active from +8 up or from −8 down.
In experiment [15] the target is Torsin-1A-interacting protein 2 (Homo sapiens) (UniProt Q8NFQ8). Briefly: small molecules binding lysate-expressed LULL1 – cell lysate, human LULL1 lysate, 635/667 nm fluorescence, primary screen (AID 1092).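 Further: probe is lysate of COS7 cells overexpressing human LULL1; score merges per-feature 667 nm fluorescence with signal-to-noise.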 The note with it: small-molecule microarray, hLULL1 lysate binding, 635 nm fluorescence; higher = more signal.
The nature of experiment [16]: optical density change of DRC41 E. coli – strain DRC41, OD650, 24 h, E. coli filamentation project, primary screen (AID 1093).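 Further: MC1000 strain lacking acrAB efflux and sulA so SOS filamentation is blocked; test concentration not given here.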 The note with it: E. coli DRC41 growth, higher = more signal, called active from +8 up or from −8 down.
Experiment [17] in a line: probe aLefty2 binding to arrayed compounds – biochemical, biotinylated probe, 635/667 nm fluorescence, primary screen (AID 1094).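 Further: score merges spot fluorescence near 667 nm with spot signal-to-noise ratio.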 The note with it: small-molecule microarray, higher = more signal.
Experiment [18] has as its system Noggin (protein binding on small-molecule microarray). In words: small molecules binding Noggin protein – biochemical, 635/667 nm fluorescence, primary screen (AID 1095).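 Further: score merges 667 nm feature fluorescence with signal to noise over triplicate slides.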 The settings on record: 635 nm fluorescence, higher = more signal.
For experiment [19], the target named is Neurogenic locus notch homolog protein 3 (Homo sapiens) (UniProt Q9UM47). Briefly: small molecules binding NOTCH3 protein – biochemical, 635/667 nm fluorescence, primary screen (AID 1096). The settings on record: small-molecule microarray, 635 nm fluorescence, higher = more signal.
Experiment [20] can be described thus: probe aEGFR binding to arrayed compounds – biochemical, biotinylated probe, 635/667 nm fluorescence, primary screen (AID 1097).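 Further: probe is a biotinylated anti-EGFR antibody binding compounds printed on slides; score combines fluorescence near 667 nm and signal to noise of each spot.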 The settings on record: small-molecule microarray, higher = more signal.

Sequence of Neurogenic locus notch homolog protein 3 (Homo sapiens) (Q9UM47 whole entry, looked up): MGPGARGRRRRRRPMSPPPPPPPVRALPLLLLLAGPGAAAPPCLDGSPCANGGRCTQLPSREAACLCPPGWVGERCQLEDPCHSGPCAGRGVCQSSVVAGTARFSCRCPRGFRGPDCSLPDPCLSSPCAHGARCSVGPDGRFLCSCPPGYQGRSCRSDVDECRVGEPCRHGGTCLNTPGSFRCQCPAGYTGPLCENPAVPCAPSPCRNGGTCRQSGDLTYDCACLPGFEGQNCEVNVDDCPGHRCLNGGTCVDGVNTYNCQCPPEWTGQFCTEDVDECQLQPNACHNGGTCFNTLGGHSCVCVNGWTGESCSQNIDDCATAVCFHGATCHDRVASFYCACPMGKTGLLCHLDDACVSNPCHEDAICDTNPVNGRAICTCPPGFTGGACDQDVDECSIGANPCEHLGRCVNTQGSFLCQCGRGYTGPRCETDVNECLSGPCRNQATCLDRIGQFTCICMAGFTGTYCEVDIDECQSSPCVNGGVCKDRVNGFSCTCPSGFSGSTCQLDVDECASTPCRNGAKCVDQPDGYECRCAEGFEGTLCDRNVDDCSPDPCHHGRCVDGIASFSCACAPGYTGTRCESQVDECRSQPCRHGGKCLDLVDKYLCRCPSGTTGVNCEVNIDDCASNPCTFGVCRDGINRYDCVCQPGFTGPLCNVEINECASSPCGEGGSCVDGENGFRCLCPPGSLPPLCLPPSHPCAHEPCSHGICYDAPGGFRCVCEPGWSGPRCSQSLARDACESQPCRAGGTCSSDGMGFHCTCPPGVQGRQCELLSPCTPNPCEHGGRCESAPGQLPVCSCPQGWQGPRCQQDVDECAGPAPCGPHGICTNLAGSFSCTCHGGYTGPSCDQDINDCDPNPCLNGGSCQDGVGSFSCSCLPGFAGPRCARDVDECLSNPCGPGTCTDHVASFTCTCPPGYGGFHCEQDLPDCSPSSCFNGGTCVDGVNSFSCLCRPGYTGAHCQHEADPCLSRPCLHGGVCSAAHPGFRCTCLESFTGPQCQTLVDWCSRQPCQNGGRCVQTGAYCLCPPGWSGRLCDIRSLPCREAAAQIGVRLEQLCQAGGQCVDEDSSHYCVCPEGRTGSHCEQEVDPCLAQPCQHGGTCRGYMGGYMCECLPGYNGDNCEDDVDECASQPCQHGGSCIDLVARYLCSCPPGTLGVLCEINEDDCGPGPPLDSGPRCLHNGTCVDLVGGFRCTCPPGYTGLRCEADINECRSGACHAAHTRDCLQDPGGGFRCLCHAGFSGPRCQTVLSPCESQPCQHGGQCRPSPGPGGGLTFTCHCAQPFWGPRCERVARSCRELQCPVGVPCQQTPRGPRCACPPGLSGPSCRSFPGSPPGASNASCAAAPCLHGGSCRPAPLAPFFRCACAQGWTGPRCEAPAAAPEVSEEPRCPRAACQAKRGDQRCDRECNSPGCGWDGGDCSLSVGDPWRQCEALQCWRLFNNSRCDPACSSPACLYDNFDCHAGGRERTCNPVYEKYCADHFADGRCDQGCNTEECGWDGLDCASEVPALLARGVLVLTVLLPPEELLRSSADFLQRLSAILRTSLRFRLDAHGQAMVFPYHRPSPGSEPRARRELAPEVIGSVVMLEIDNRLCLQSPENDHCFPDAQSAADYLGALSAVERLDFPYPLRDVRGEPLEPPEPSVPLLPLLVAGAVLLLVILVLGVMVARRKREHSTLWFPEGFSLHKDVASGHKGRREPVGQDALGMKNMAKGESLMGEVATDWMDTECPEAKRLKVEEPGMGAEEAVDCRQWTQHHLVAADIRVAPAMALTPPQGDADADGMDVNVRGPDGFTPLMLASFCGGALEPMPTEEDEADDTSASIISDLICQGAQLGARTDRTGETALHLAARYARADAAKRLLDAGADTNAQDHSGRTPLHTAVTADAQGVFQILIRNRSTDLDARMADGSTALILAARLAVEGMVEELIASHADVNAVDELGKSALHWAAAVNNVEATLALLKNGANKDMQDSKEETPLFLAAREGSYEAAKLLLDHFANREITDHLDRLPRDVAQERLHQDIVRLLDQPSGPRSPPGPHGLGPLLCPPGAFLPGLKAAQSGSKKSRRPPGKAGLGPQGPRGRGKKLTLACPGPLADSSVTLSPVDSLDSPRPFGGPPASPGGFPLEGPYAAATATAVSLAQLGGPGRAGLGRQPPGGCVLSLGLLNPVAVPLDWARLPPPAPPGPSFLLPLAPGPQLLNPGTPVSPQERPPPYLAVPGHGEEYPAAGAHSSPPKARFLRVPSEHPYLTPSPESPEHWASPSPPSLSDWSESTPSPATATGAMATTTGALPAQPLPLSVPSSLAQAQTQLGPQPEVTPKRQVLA
Sequence of Torsin-1A-interacting protein 2 (Homo sapiens) (Q8NFQ8 whole entry, looked up): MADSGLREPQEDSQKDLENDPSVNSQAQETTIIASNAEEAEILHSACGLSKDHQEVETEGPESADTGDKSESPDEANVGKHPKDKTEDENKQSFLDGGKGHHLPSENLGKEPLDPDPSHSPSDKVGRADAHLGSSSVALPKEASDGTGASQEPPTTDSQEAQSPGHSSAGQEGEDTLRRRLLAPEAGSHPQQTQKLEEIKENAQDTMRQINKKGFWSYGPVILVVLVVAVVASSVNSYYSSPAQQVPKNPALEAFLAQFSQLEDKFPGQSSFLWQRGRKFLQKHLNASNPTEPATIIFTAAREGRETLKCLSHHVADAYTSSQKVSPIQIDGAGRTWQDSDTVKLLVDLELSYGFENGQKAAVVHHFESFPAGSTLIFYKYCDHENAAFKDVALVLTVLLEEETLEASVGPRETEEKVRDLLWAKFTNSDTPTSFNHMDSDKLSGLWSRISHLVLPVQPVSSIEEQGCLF
Sequence of Pro-neuregulin-1, membrane-bound isoform (Homo sapiens) (Q02297 whole entry, looked up, the tested form may be a part, canonical isoform): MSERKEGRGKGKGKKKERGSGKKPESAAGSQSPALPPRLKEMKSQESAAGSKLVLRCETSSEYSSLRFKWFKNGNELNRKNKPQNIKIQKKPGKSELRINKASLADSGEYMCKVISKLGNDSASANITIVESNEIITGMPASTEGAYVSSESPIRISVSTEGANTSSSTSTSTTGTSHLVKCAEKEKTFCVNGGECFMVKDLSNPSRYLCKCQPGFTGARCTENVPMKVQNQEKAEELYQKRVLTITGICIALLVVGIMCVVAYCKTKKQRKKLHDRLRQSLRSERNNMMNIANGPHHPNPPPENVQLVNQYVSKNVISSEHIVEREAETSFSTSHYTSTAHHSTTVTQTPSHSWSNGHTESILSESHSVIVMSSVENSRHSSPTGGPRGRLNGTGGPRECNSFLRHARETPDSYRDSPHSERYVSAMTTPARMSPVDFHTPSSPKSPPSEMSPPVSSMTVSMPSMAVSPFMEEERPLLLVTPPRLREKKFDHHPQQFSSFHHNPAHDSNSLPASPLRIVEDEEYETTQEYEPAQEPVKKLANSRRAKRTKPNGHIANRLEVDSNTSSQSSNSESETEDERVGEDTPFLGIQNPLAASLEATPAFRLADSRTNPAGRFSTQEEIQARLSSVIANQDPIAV

On to `C=CCNC(=O)[C@H]1[C@@H]2C(=O)O[C@@H](c3ccccc3)[C@@H](c3ccccc3)N2[C@@H](c2ccc(O)cc2)[C@]12C(=O)Nc1ccc(C#Cc3ccc(OC)cc3)cc12`, for which the composite z-score in experiment [1] was -0.523; in experiment [2], 0.396; in [3], -0.0158; in [4], 0.357; in [5], 1.27; in experiment [6] it was 0.384. The composite z-score in [7] was found to be 1.07; in experiment [9], 0.786; in [10], 0.473; in experiment [11] it was 1.49; in experiment [15], 2.86; in experiment [17] it was 0.369. Also, the composite z-score in experiment [18] was 0.41; in experiment [19], 1.12; in [20], 0.469. In addition, the z-score in experiment [8] is 0.0523 (inactive); in experiment [12] it was -0.209 (inactive); in experiment [13], 1.14 (inactive); in experiment [14] it was 0.832 (inactive); in experiment [16], -0.451 (inactive).

In the case of `COC(=O)c1nc2oc1CC[C@@H](CO)NC(=O)N(C)Cc1cn(nn1)C[C@H](Cc1ccccc1)NC2=O`, the composite z-score in experiment [1] is 0.0478; in [2], -0.871; in [3], -0.0982; in experiment [4], 0.0055; in experiment [5] it was 0.242; in experiment [6] it was 1.01. The composite z-score is 1.09 in experiment [7]; -0.324 in [9]; -0.226 in [10]; 0.594 in experiment [11]; 2.59 in experiment [15]; -0.139 in [17]. Moreover, the values for the composite z-score in [18], in experiment [19] and in [20] were 1.04, 0.175 and -0.181, respectively. Moreover, the z-score in [8] was -0.605 (inactive); in experiment [12], 0.654 (inactive); in experiment [13] it was -3.35 (inactive); in [14], -0.858 (inactive); in experiment [16], 2.05 (inactive).

As to `O=C1O[C@@H](c2ccccc2)[C@@H](c2ccccc2)N2[C@@H](c3ccc(O)cc3)[C@]3(C(=O)Nc4ccccc43)[C@@H](C(=O)N3CCCCCCC3)[C@H]12`, the composite z-score in experiment [1] stood at 3.65; in experiment [2] it was 1.15; in experiment [3] it was 0.937; in [4], 0.525; in experiment [5], 0.519; in experiment [6], 2.22. The composite z-score in experiment [7] is 1.35; in experiment [9] it was 2.99; in [10] it was 1.07; in experiment [11], 1.54; in [15], 4.32; in experiment [17], 1.54. Moreover, the composite z-score stood at 0.589 in [18], 0.896 in experiment [19] and 1.13 in [20]. Besides, the z-score in experiment [8] was -4.16 (inactive); in experiment [12], 0.964 (inactive); in [13], 0.295 (inactive); in experiment [14] it was 1.9 (inactive); in experiment [16] it was 0.271 (inactive).

Regarding `Cc1cccc(/C=C/C=O)c1`, the composite z-score in experiment [1] is -0.305; in experiment [2] it was -0.582; in experiment [3], -0.0996; in experiment [4], 0.0071; in [5], -0.663; in [6], 0.27. The composite z-score is 0.928 in [7]; 0.211 in experiment [9]; -0.056 in experiment [10]; 0.425 in experiment [11]; 1.54 in experiment [15]; -0.186 in [17]. For the same molecule, the composite z-score in experiment [18] is 0.0535; in [19], -0.136; in experiment [20], -0.246. The z-score was 0.641 (inactive) in [8]; 0.897 (inactive) in [12]; -4.56 (inactive) in [13]; -0.104 (inactive) in experiment [14]; -0.0384 (inactive) in experiment [16].

Regarding `CCN(CC)c1ccc(N2CC=CC34O[C@@H]5C=CCOC(=O)[C@@H]5[C@H]3C(=O)N(CCCCCO)[C@@H]4C2=O)cc1` (stereo not given in full), the composite z-score was 0.594 in experiment [1]; 2.08 in experiment [2]; -0.129 in experiment [3]; -0.39 in [4]; -0.866 in [5]; 1.42 in experiment [6]. Besides, the composite z-score was 1.53 in experiment [7]; -0.409 in experiment [9]; -0.0618 in experiment [10]; -0.456 in experiment [11]; 2.74 in experiment [15]; -0.138 in [17]. For the same molecule, the composite z-score was -0.769 in experiment [18], -0.589 in experiment [19] and -0.201 in experiment [20]. Besides, the z-score in experiment [8] was -0.309 (inactive); in experiment [12], -0.821 (inactive); in [13], -1.3 (inactive); in experiment [14], -0.522 (inactive); in [16], 1.29 (inactive).

Turning to `CO[C@H]1O[C@H](CO)[C@@H](OC(=O)Nc2cccc(F)c2)[C@H](OC(=O)Nc2ccccc2-c2ccccc2)[C@@H]1OC(=O)Nc1ccccc1-c1ccccc1`, the composite z-score in experiment [1] was -0.217; in experiment [2], 0.568; in [3], 0.111; in [4], 0.669; in [5], 1.65; in [6], 1.75. Besides, the composite z-score is 1.29 in [7]; 1.02 in [9]; -0.374 in experiment [10]; 1.55 in [11]; 3.34 in experiment [15]; 0.134 in [17]. Moreover, the composite z-score in experiment [18] is 0.615; in [19], 1.05; in experiment [20] it was -0.013. The z-score in [8] is 1.16 (inactive); in [12] it was 2.1 (inactive); in [13], 1.88 (inactive); in [14] it was -1.23 (inactive); in [16], 0.675 (inactive).

Consider `CC(C)N1C(=O)c2ccccc2[C@](C)(C(=O)NCCCN(C)C)[C@@H]1c1ccc(CO)cc1`, for which the composite z-score in experiment [1] is 0.261; in experiment [2] it was 1.04; in [3], -0.154; in [4] it was -0.231; in experiment [5], -0.595; in [6], 0.724. The composite z-score is 1.07 in experiment [7]; -0.128 in experiment [9]; -0.0672 in [10]; -0.109 in experiment [11]; 2.41 in [15]; 0.0071 in experiment [17]. Also, the composite z-score was -0.818 in [18], -1.28 in experiment [19] and -0.22 in experiment [20]. The z-score was 1.47 (inactive) in experiment [8]; -0.763 (inactive) in [12]; -1.26 (inactive) in [13]; -1.36 (inactive) in [14]; 0.0321 (inactive) in experiment [16].

Regarding `COCC1C2CC[C@H]3C(OCc4ccc(F)cc4C(F)(F)F)OC[C@]4(C)[C@H]3C2=C(CN4C(=O)OC(C)(C)C)[C@H](C)C1COC` (stereo not given in full), the composite z-score was found to be 0.409 in experiment [1]; 0.0838 in experiment [2]; 0.0807 in [3]; 0.224 in experiment [4]; 1.58 in experiment [5]; 2.05 in [6]. Besides, the composite z-score in experiment [7] is 0.782; in experiment [9], 0.945; in [10] it was -0.0672; in [11], 0.61; in experiment [15] it was 3.48; in [17], 0.522. The values for the composite z-score in experiment [18], in experiment [19] and in experiment [20] were -0.761, 0.96 and 0.0598, respectively. In addition, the z-score in experiment [8] was -0.255 (inactive); in experiment [12], -0.886 (inactive); in [13] it was 1.04 (inactive); in experiment [14] it was -0.2 (inactive); in [16] it was -1.02 (inactive).

Take `CCCC[C@@H]1C[C@H]1[C@@H](NC(=O)c1ccccc1)c1ccc(-c2ccccc2)cc1`: the composite z-score is -0.138 in [1]; 0.535 in [2]; 0.0805 in [3]; -0.0214 in experiment [4]; 0.294 in [5]; 0.23 in experiment [6]. Also, the composite z-score in [7] was 0.341; in [9] it was 0.442; in experiment [10], -0.21; in experiment [11], 0.409; in [15] it was 2.3; in experiment [17], -0.12. The composite z-score was 0.364 in experiment [18], 0.496 in experiment [19] and -0.117 in experiment [20]. For the same molecule, the z-score was -1.76 (inactive) in [8]; -2.02 (inactive) in [12]; 0.256 (inactive) in experiment [13]; 2.7 (inactive) in experiment [14]; -0.947 (inactive) in [16].
